Measured values: PubChem BioAssay AID1159580 (chemical genetic matrix, 2015)
Where “and” joins values, the source holds several entries; their conditions need not be identical. Identical values can stand only once. Out of some 5,500 compounds screened, about 2,000 (36%) were called active. Inconclusive results (about 18%) are left out. No stated cut-off is given here; in the data, active means normalized growth mostly below about 0.91 (no sharp cut-off); inconclusive means no clear call, values can overlap the other calls; inactive means mostly above about 0.92. This is one part of the list.

Assay: chemical genetic growth profiling, strain panel (AID 1159580);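 further: tested at 20 µM; growth read once vehicle control cultures reached saturation at 30 °C; 1 = growth at the plate median or of vehicle wells; lower values mean less growth of the strain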
Settings: growth OD

Measured: normalized growth

O=C(O)c1cc2cc(Cc3cccnc3)ccc2o1
inactive: S. cerevisiae deletion strains, locus YAL013W, strain DEP1, hits give low values 1.02 | S. cerevisiae deletion strains, locus YAL040C, strain CLN3, hits give low values 0.986 | S. cerevisiae deletion strains, locus YBR021W, strain FUR4, hits give low values 1 | S. cerevisiae deletion strains, locus YBR229C, strain ROT2, hits give low values 1.01 | S. cerevisiae deletion strains, locus YCL029C, strain bik1, hits give low values 0.995 | S. cerevisiae deletion strains, locus YCL061C, strain MRC1 (second series), hits give low values 1.01 | S. cerevisiae deletion strains, locus YDL035C, strain GPR1, hits give low values 0.994 | S. cerevisiae deletion strains, locus YDL074C, strain BRE1, hits give low values 0.995 | S. cerevisiae deletion strains, locus YDL101C, strain DUN1, hits give low values 1.01 | S. cerevisiae deletion strains, locus YDL134C, strain PPH21, hits give low values 0.993 | S. cerevisiae deletion strains, locus YDL185W, strain tfp1, hits give low values 0.994 | S. cerevisiae deletion strains, locus YDL192W, strain arf1, hits give low values 1 | S. cerevisiae deletion strains, locus YDR101C, strain arx1, hits give low values 1.02 | S. cerevisiae deletion strains, locus YDR162C, strain NBP2, hits give low values 1 | S. cerevisiae deletion strains, locus YDR318W, strain mcm21, hits give low values 0.986 | S. cerevisiae deletion strains, locus YDR363W, strain ESC2, hits give low values 1.01 | S. cerevisiae deletion strains, locus YDR388W, hits give low values 0.989 | S. cerevisiae deletion strains, locus YDR502C, strain sam2, hits give low values 0.996 | S. cerevisiae deletion strains, locus YEL061C, strain CIN8, hits give low values 1 | S. cerevisiae deletion strains, locus YER002W, strain NOP16, hits give low values 0.99 | S. cerevisiae deletion strains, locus YER110C, hits give low values 0.995 | S. cerevisiae deletion strains, locus YER155C, strain BEM2, hits give low values 1.01 | S. cerevisiae deletion strains, locus YER167W, strain BCK2, hits give low values 1 | S. cerevisiae deletion strains, locus YGL078C, strain dbp3, hits give low values 0.991 | S. cerevisiae deletion strains, locus YGL086W, strain mad1, hits give low values 0.998 | S. cerevisiae deletion strains, locus YGL248W, strain PDE1, hits give low values 1 | S. cerevisiae deletion strains, locus YGR135W, strain pre9, hits give low values 1.01 | S. cerevisiae deletion strains, locus YGR229C, strain SMI1, hits give low values 1.05 | S. cerevisiae deletion strains, locus YGR252W, strain gcn5, hits give low values 0.92 | S. cerevisiae deletion strains, locus YHR030C, strain SLT2, hits give low values 0.997 | S. cerevisiae deletion strains, locus YHR079C, strain IRE1 (second series), hits give low values 0.985 | S. cerevisiae deletion strains, locus YHR094C, strain hxt1, hits give low values 0.995 | S. cerevisiae deletion strains, locus YHR129C, strain ARP1, hits give low values 0.997 | S. cerevisiae deletion strains, locus YHR200W, strain rpn10, hits give low values 0.994 | S. cerevisiae deletion strains, locus YIL066C, strain RNR3, hits give low values 1.01 | S. cerevisiae deletion strains, locus YIL073C, strain SPO22, hits give low values 1.01 | S. cerevisiae deletion strains, locus YIL125W, strain kgd1, hits give low values 0.999 | S. cerevisiae deletion strains, locus YIR030C, strain dcg1, hits give low values 0.995 | S. cerevisiae deletion strains, locus YJL095W, strain BCK1, hits give low values 1.01 | S. cerevisiae deletion strains, locus YJL134W, strain LCB3, hits give low values 1 | S. cerevisiae deletion strains, locus YJL168C, strain set2, hits give low values 0.991 | S. cerevisiae deletion strains, locus YJL187C, strain SWE1 (second series), hits give low values 1.01 | S. cerevisiae deletion strains, locus YJR043C, strain POL32, hits give low values 1.02 | S. cerevisiae deletion strains, locus YJR075W, strain HOC1, hits give low values 1.01 | S. cerevisiae deletion strains, locus YKL009W, strain mrt4, hits give low values 0.983 | S. cerevisiae deletion strains, locus YKL068W, hits give low values 0.992 | S. cerevisiae deletion strains, locus YKL085W, strain MDH1 (second series), hits give low values 0.999 | S. cerevisiae deletion strains, locus YKL085W, strain MDH1, hits give low values 0.999 | S. cerevisiae deletion strains, locus YKL190W, strain CNB1, hits give low values 1.01 | S. cerevisiae deletion strains, locus YKR001C, strain vps1, hits give low values 0.997 | S. cerevisiae deletion strains, locus YLR039C, strain RIC1, hits give low values 1.01 | S. cerevisiae deletion strains, locus YLR058C, strain SHM2, hits give low values 1.01 | S. cerevisiae deletion strains, locus YLR102C, strain apc9, hits give low values 0.991 | S. cerevisiae deletion strains, locus YLR262C, strain YPT6, hits give low values 1.03 | S. cerevisiae deletion strains, locus YLR268W, strain sec22, hits give low values 0.986 | S. cerevisiae deletion strains, locus YLR330W, strain CHS5, hits give low values 1.01 | S. cerevisiae deletion strains, locus YLR342W, strain FKS1 (second series), hits give low values 0.988 | S. cerevisiae deletion strains, locus YLR371W, strain rom2, hits give low values 0.988 | S. cerevisiae deletion strains, locus YLR418C, strain cdc73, hits give low values 0.975 | S. cerevisiae deletion strains, locus YML016C, strain PPZ1, hits give low values 1 | S. cerevisiae deletion strains, locus YML032C, strain rad52, hits give low values 0.995 | S. cerevisiae deletion strains, locus YML124C, strain tub3, hits give low values 0.994 | S. cerevisiae deletion strains, locus YMR078C, strain ctf18, hits give low values 0.995 | S. cerevisiae deletion strains, locus YMR223W, strain ubp8, hits give low values 0.995 | S. cerevisiae deletion strains, locus YMR263W, strain SAP30, hits give low values 1 | S. cerevisiae deletion strains, locus YMR307W, strain GAS1, hits give low values 0.967 and 0.989 | S. cerevisiae deletion strains, locus YNL067W, strain RPL9B, hits give low values 1 | S. cerevisiae deletion strains, locus YNL153C, strain GIM3, hits give low values 1.02 | S. cerevisiae deletion strains, locus YNL175C, strain NOP13, hits give low values 1 | S. cerevisiae deletion strains, locus YNL197C, strain WHI3, hits give low values 1.02 | S. cerevisiae deletion strains, locus YNL224C, strain SQS1, hits give low values 1.02 | S. cerevisiae deletion strains, locus YNL233W, strain BNI4, hits give low values 1 | S. cerevisiae deletion strains, locus YNL250W, strain rad50, hits give low values 0.989 | S. cerevisiae deletion strains, locus YNL271C, strain bni1, hits give low values 0.999 | S. cerevisiae deletion strains, locus YNL298W, strain CLA4, hits give low values 0.981 | S. cerevisiae deletion strains, locus YNL307C, strain MCK1, hits give low values 0.995 | S. cerevisiae deletion strains, locus YNR052C, strain pop2, hits give low values 0.99 | S. cerevisiae deletion strains, locus YOL006C, strain TOP1, hits give low values 1.04 | S. cerevisiae deletion strains, locus YOL012C, strain htz1 1.18 | S. cerevisiae deletion strains, locus YOL147C, strain pex11, hits give low values 0.995 | S. cerevisiae deletion strains, locus YOR061W, strain CKA2, hits give low values 1.01 | S. cerevisiae deletion strains, locus YOR069W, strain VPS5, hits give low values 1 | S. cerevisiae deletion strains, locus YOR083W, strain WHI5 (second series), hits give low values 1.03 | S. cerevisiae deletion strains, locus YOR136W, strain idh2, hits give low values 0.997 | S. cerevisiae deletion strains, locus YOR144C, strain elg1, hits give low values 0.995 | S. cerevisiae deletion strains, locus YOR184W, strain ser1, hits give low values 0.988 | S. cerevisiae deletion strains, locus YOR316C, strain cot1, hits give low values 0.992 | S. cerevisiae deletion strains, locus YPL055C, strain LGE1, hits give low values 1.03 and 1.01 | S. cerevisiae deletion strains, locus YPL241C, strain CIN2, hits give low values 1.01 | S. cerevisiae deletion strains, locus YPR119W, strain clb2, hits give low values 0.992 | S. cerevisiae deletion strains, locus YPR141C, strain kar3, hits give low values 0.996 | S. cerevisiae deletion strains, locus YPR163C, strain tif3, hits give low values 0.993 | S. cerevisiae deletion strains, locus YPR167C, strain met16, hits give low values 0.991 | S. cerevisiae deletion strains, strain wtn01, hits give low values 0.986 | S. cerevisiae strains, strain wild type, hits give low values 1
